± gives the standard deviation.

The assay concerns Streptococcus suis P1/7. Nature of the assay: percent growth relative to DMSO control; higher = less growth inhibition. To be noted: 10 µM; incubation time 18 h. On the procedure: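 CLSI broth microdilution: 5x10^4 CFU of Streptococcus suis (strain P1/7 or HE06) incubated with 10 µM Pathogen Box compound in cation-adjusted Mueller Hinton broth, 37 °C, 5% CO2, 18 h. Growth read as OD600 and expressed as percent of the DMSO-treated control (100%); mean ± SD of three independent experiments.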
Molecule `CC(=O)NCC1CN(c2ccc(-c3ccc(CNCc4cn[nH]n4)cc3)c(F)c2)C(=O)O1` (stereo not given) yielded a percent growth of 0.637 ± 0.99%. `CC[C@@H]([C@H](C)O)n1ncn(-c2ccc(N3CCN(c4ccc(OC[C@@H]5CO[C@@](Cn6cncn6)(c6ccc(F)cc6F)C5)cc4)CC3)cc2)c1=O` came in with a percent growth of 77.5 ± 0.79%. `COc1cc(-c2cc(-c3ccc(S(C)(=O)=O)cc3)cnc2N)ccc1O`: the percent growth is 70.7 ± 22%. The figure for `CNc1snc(C)c1C(=O)NCCOc1ccc(OC)cc1` is 115 ± 71%; for `CCN(CC)CCCCCCNc1cc(OC)cc2c(C)ccnc12` it is 83.2 ± 15%; for `CC(=O)Oc1ccccc1C(=O)Nc1ncc([N+](=O)[O-])s1` it is 35.5 ± 5.8%. The figure for `Cc1cc(NCCc2ccccc2)nc(NC(=N)Nc2ccc(Cl)cc2)n1` is 74.4 ± 13%; for `COC(=O)c1c(NC(=O)c2cc3ccccc3oc2=O)sc2c1CCN(Cc1ccccc1)C2` it is 149 ± 81%. In the case of `Cc1cc(C)cc(COc2ccc3c(C)c(CCC(=O)O)c(=O)oc3c2C)c1` it was 35.3 ± 14%.

In turn, `COC(=O)Nc1nc2cc(C(=O)c3ccccc3)ccc2[nH]1` displayed a percent growth of 74.9 ± 28%. `CN1CCCN(C(c2ccccc2)c2ccc(Cl)cc2)CC1` (stereo not given) yielded a percent growth of 85.4 ± 14%. The figure for `O=C(Nc1cccc(-c2ccc(NCCCN3CCCC3)nc2)c1)c1ccccc1` is 72.5 ± 24%; for `COc1ccc(N(CCc2cccc(C)n2)C(=O)C2CCCCC2)cc1` it is 105 ± 28%. `CCN(CC)CCCN1CCN(C(=O)c2cccc(-c3noc(C(F)(F)F)n3)c2)CC1` registered a percent growth of 138 ± 110%. The figure for `Cc1nc2ccccn2c1C(=O)NCc1ccc(Cl)cc1` is 133 ± 76%; for `Cc1nnc(NC(=O)c2cn(-c3ccccc3)nc2-c2ccccc2C)o1` it is 0.18 ± 0.31%. For the molecule `CC1CS(=O)(=O)CCN1/N=C/c1ccc([N+](=O)[O-])o1` (stereo not given), the percent growth is 85.1 ± 16%.

For the molecule `O=C1[C@@H](Oc2ccccc2)[C@@H](c2ccc(Cl)cc2)N1CCn1cnc2c(NCc3ccccc3)ncnc21`, the percent growth stood at 112 ± 21%. As to `CCS(=O)(=O)N(Cc1ccco1)Cc1cc2ccc(C)cc2nc1O`, the percent growth came to 77.1 ± 19%.

On to `Cc1ccc2[nH]c3c(NCCN(C)C)ncnc3c2c1`, for which the percent growth turned out to be 172 ± 110%. For the molecule `CCc1nc2ccc(C(=O)NCc3ccc4c(c3)OCO4)cn2c1N(C)Cc1cccs1`, the percent growth was 72.9 ± 11%. In the case of `Cc1cc(NC(=O)c2ccc(Oc3ccc(Cl)cc3O)o2)no1` it was 124 ± 65%; in that of `O=C([C@@H](c1ccc(Cl)cc1)c1cccnc1)N1CCN(c2ccc(C(F)(F)F)cc2)CC1`, 75.6 ± 12%. The figure for `COc1cc(NC(C)CCCN)c2ncccc2c1` (stereo not given) is 127 ± 60%. The figure for `Clc1ccc(Cl)c(CO[C@H]2CCCC[C@@H]2n2ccnc2)c1` is 20.8 ± 36%; for `c1ccc(-c2[nH]c3ccccc3c2C(c2ccccn2)N2CCCC2)cc1` (stereo not given) it is 108 ± 23%. For the molecule `CNc1cc(C)nc(C2CN(C(=O)c3n[nH]c4ccccc34)CCO2)c1` (stereo not given), the percent growth worked out at 105 ± 50%.

`Cc1[nH]c2cc(F)cc(F)c2c(=O)c1-c1ccc(Oc2ccc(OC(F)(F)F)cc2)cc1`: the percent growth is 88.9 ± 18%.

`CCc1nc2ccc(Cl)cn2c1C(=O)NCc1ccc(N2CCC(c3ccc(OC(F)(F)F)cc3)CC2)cc1` registered a percent growth of 111 ± 65%.

In turn, `O=C(NCCc1ccccc1)c1cc(-c2cccnc2)cnc1NCC1CC1` registered a percent growth of 59.7 ± 23%.

Molecule `CNC(=O)c1nn(C)c2c1C(C)(C)Cc1cnc(Nc3ccc(N4CCN(C)CC4)cc3)nc1-2` came in with a percent growth of 92.6 ± 19%. The molecule `C[C@H]1c2cccc(O)c2C(=O)C2=C(O)[C@]3(O)C(=O)C(C(N)=O)=C(O)[C@@H](N(C)C)[C@@H]3[C@@H](O)[C@@H]21` had a percent growth of 1.89 ± 3.3%. `CC1=Nc2ccc(Cl)cc2C(c2ccccc2)N1CCNC(=O)CN(C)C` (stereo not given) displayed a percent growth of 84.5 ± 16%. In the case of `CCCCCCCCCCCCCCCCOP(=O)([O-])OCC[N+](C)(C)C` it was 112 ± 40%. In the case of `Brc1c(-c2ccc3c(c2)OCO3)nc2ncccn12` it was 85.8 ± 20%; in that of `COc1ccccc1C(C)NCC(=O)Nc1cc(C(F)(F)F)ccc1Cl` (stereo not given), 112 ± 23%. In the case of `Cc1cc(C)n2nc(C(=O)Nc3cc(C(F)(F)F)ccc3N3CCOCC3)nc2n1`, the percent growth was 81.4 ± 16%.

`CC(C)(C)c1cc(C(=O)Nc2cccnc2)cc(C(=O)Nc2cccnc2)c1`: the percent growth amounted to 143 ± 90%. `CCC(NC(=O)c1ccccc1NC(=O)c1ccc(C)cc1)C(=O)OC` (stereo not given) registered a percent growth of 78.1 ± 18%. In the case of `Cc1cc(Nc2ccc(C(F)(F)F)cc2)n2ccnc2n1` it was 97.6 ± 41%.

The record behind these values is the supplement of paper PMC7866885, “A novel bicyclic 2,4-diaminopyrimidine inhibitor of Streptococcus suis dihydrofolate reductase” (PeerJ, 2021).
